According to PubChem BioAssay:
Results filed as inconclusive are left out. The source made the active and inactive calls. Unless noted, no cut-off is given here; in the data, nearly all actives have AC50 up to about 23 µM.

assay: viability loss in pontine glioma line – cell-based, SU-DIPG-IV, MIPE4.0, CellTiter-Glo, qHTS, dose response (AID 1347063; cut-off not given, nearly all actives have AC50 up to about 30 µM;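 note: compound exposure lasted 48 hours before the viability readout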); settings: CellTiter-Glo ATP luminescence

Which AC50 does the source give for `COc1cc(C(C)C)c(Oc2cnc(NC(CO)CO)nc2N)cc1I` here?
Its AC50 is 14.8 µM (active).

For `O[C@@H](COc1cccc2ncccc12)CN1CCN(C2c3ccccc3[C@@H]3[C@H](c4ccccc42)C3(F)F)CC1` (some centres undefined), which AC50 is on record?
Its AC50 is 16.6 µM (active).

For `COc1ccc(-c2ccc3c(N4CCOCC4)nc(N4C[C@@H](C)O[C@@H](C)C4)nc3n2)cc1CO`, which AC50 is on record?
Its AC50 is 0.332 µM (active).

Which AC50 does the source give for `CC(C)c1cc(C(C)C)c(CC(=O)NS(=O)(=O)Oc2c(C(C)C)cccc2C(C)C)c(C(C)C)c1` here?
The AC50 was 20.9 µM (active).

With `CN1N=C(N)c2cn([C@@H]3O[C@H](COP(=O)(O)O)[C@@H](O)[C@H]3O)c3ncnc1c23` as the molecule, how does the AC50 read?
The AC50 was 0.372 µM (active).

For `COc1cc(C)c(Sc2cnc(NC(=O)c3ccc(CNC(C)C(C)C)cc3)s2)cc1C(=O)N1CCN(C(C)=O)CC1` (centres undefined), which AC50 is on record?
Its AC50 is 18.7 µM (active).

With `COc1cc(F)c(C(C)C)cc1-c1ccc(C(F)(F)F)cc1CN1C(=O)O[C@H](c2cc(C(F)(F)F)cc(C(F)(F)F)c2)[C@@H]1C` as the molecule, how does the outcome read?
Its outcome is “inactive”.

With `CCOc1cc2ncc(C#N)c(Nc3ccc(OCc4ccccn4)c(Cl)c3)c2cc1NC(=O)/C=C/CN(C)C` as the molecule, how does the AC50 read?
Its AC50 is 0.148 µM (active).

With `CC[C@@]1([C@@H]2O[C@@H]([C@H]3O[C@@](O)(CO)[C@H](C)C[C@@H]3C)C[C@@H]2C)CC[C@H]([C@]2(C)CC[C@]3(C[C@H](O)[C@@H](C)[C@@H]([C@@H](C)[C@@H](OC)[C@H](C)C(=O)O)O3)O2)O1` as the molecule, how does the AC50 read?
Its AC50 is 0.144 µM (active).

For `CC(C)C[C@@H](N)[C@H](O)C(=O)N[C@H](C(=O)N[C@H](C(=O)N[C@@H](CC(=O)O)C(=O)O)C(C)C)C(C)C`, which outcome is on record?
Its outcome is “inactive”.

For `COc1c(OCCCN2CCOCC2)ccc2c3n(c(=NC(=O)c4cnc(N)nc4)nc12)CCN3`, which AC50 is on record?
Its AC50 is 0.102 µM (active).

For `CC(=O)O/N=C1/C(c2c(O)[nH]c3cc(Br)ccc23)=Nc2ccccc21`, which AC50 is on record?
Its AC50 is 1.48 µM (active).

For `CC1=C[C@@H]2[C@H]([C@@H](O)C[C@@]3(C)[C@H]2C[C@@H](C)[C@]3(O)C(=O)CO)[C@@]2(C)Cc3cnn(-c4ccccc4)c3C=C12`, which AC50 is on record?
Its AC50 is 3.72 µM (active).

For `COc1cc2nccc(Oc3ccc(NC(=O)Nc4cc(C)on4)c(Cl)c3)c2cc1OC`, which AC50 is on record?
Its AC50 is 18.7 µM (active).

With `Cc1cc(Nc2cc(CN3CCOCC3)c3nc(C)c(Cc4ccc(Cl)cc4F)n3n2)n[nH]1` as the molecule, how does the AC50 read?
Its AC50 is 11.8 µM (active).

Which AC50 does the source give for `CCN(CC)CCCCNc1ncc2c(n1)N(C)C(=O)N(c1c(Cl)c(OC)cc(OC)c1Cl)C2` here?
Its AC50 is 18.7 µM (active).

Which AC50 does the source give for `CC(N[C@H]1CCCC[C@@H]1NC(=O)c1ccc(Cl)cc1)c1cccc2ccccc12` (some centres undefined) here?
The AC50 was 0.148 µM (active).

With `N#Cc1c(NC(=O)c2cccc3ccccc23)sc2c1CCCC2` as the molecule, how does the AC50 read?
The AC50 was 0.418 µM (active).

With `COc1ccccc1[C@H](c1cccc2ccccc12)[C@@](C)(C#N)C(=O)N1CCC(c2cccc(C(F)(F)F)c2)CC1` as the molecule, how does the AC50 read?
The AC50 was 3.32 µM (active).

With `COc1ccc(-c2ccc3c(N4CCOC[C@@H]4C)nc(N4CCOC[C@@H]4C)nc3n2)cc1CO` as the molecule, how does the AC50 read?
The AC50 was 0.00935 µM (active).

With `COc1cccc2cc(-c3nc(C4CCC(C(=O)O)CC4)n4ncnc(N)c34)[nH]c12` (centres undefined) as the molecule, how does the AC50 read?
Its AC50 is 0.166 µM (active).

Which AC50 does the source give for `CC(C)CNc1ccnc(NCc2csc(-c3ccccc3)n2)n1` here?
The AC50 was 16.6 µM (active).

For `NCc1c[nH]c(=S)n1[C@H]1CCc2c(F)cc(F)cc2C1`, which AC50 is on record?
The AC50 was 9.35 µM (active).

Which AC50 does the source give for `COC(=O)c1ccc2c(C(=Nc3ccc(N(C)C(=O)CN4CCN(C)CC4)cc3)c3ccccc3)c(O)[nH]c2c1` here?
Its AC50 is 9.35 µM (active).

For `Cc1ccc(F)c(NC(=O)Nc2ccc(-c3cccc4[nH]nc(N)c34)cc2)c1`, which AC50 is on record?
Its AC50 is 14.8 µM (active).

assay: viability loss in pontine glioma line – cell-based, SU-DIPG-XIII, MIPE5.0, CellTiter-Glo, qHTS, dose response (AID 1347064); settings: CellTiter-Glo ATP luminescence;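 for AC50: cells exposed to compound for 48 hours before the viability read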

For `N#CCNC(=O)c1ccc(-c2ccnc(Nc3ccc(N4CCOCC4)cc3)n2)cc1`, which AC50 is on record?
Its AC50 is 13.2 µM (active).

For `COc1ccc2c(c1)CC[C@@H]1[C@@H]2CC[C@]2(C)[C@@H](NCCCCCCN3C(=O)C=CC3=O)CC[C@@H]12`, which outcome is on record?
Its outcome is “inactive”.

Which AC50 does the source give for `CC1(C)CCC2=C(O1)c1ccccc1C(=O)C2=O` here?
Its AC50 is 6.61 µM (active).

Which AC50 does the source give for `Cc1ncc(-c2ccnc(Nc3ccc(S(C)(=O)=O)cc3)n2)n1C(C)C` here?
Its AC50 is 3.72 µM (active).

Which AC50 does the source give for `Nc1nc(Nc2ccc(S(N)(=O)=O)cc2)nn1C(=O)c1c(F)cccc1F` here?
Its AC50 is 4.68 µM (active).

With `C/C(O)=C(\C#N)C(=O)Nc1ccc(C(F)(F)F)cc1` as the molecule, how does the outcome read?
Its outcome is “inactive”.

For `O=C(Nc1ccccc1-c1cn2c(CN3CCNCC3)csc2n1)c1cnc2ccccc2n1`, which AC50 is on record?
The AC50 was 2.09 µM (active).

Which AC50 does the source give for `CNC(=O)c1cccc(-c2ccc3c(N4CCOC[C@@H]4C)nc(N4CCOC[C@@H]4C)nc3n2)c1` here?
Its AC50 is 0.118 µM (active).

Which AC50 does the source give for `C[C@H]1[C@H](O)O[C@@H]2O[C@@]3(C)CC[C@H]4[C@H](C)CC[C@@H]1[C@@]24OO3` here?
The AC50 was 4.68 µM (active).

For `COc1cc(C(C)C)c(Oc2cnc(NC(CO)CO)nc2N)cc1I`, which outcome is on record?
Its outcome is “inactive”.

For `O[C@@H](COc1cccc2ncccc12)CN1CCN(C2c3ccccc3[C@@H]3[C@H](c4ccccc42)C3(F)F)CC1` (some centres undefined), which AC50 is on record?
Its AC50 is 23.5 µM (active).

For `COc1ccc(-c2ccc3c(N4CCOCC4)nc(N4C[C@@H](C)O[C@@H](C)C4)nc3n2)cc1CO`, which AC50 is on record?
The AC50 was 4.17 µM (active).

With `CC(C)c1cc(C(C)C)c(CC(=O)NS(=O)(=O)Oc2c(C(C)C)cccc2C(C)C)c(C(C)C)c1` as the molecule, how does the AC50 read?
The AC50 was 13.2 µM (active).

With `CN1N=C(N)c2cn([C@@H]3O[C@H](COP(=O)(O)O)[C@@H](O)[C@H]3O)c3ncnc1c23` as the molecule, how does the AC50 read?
The AC50 was 1.66 µM (active).

With `COc1cc(C)c(Sc2cnc(NC(=O)c3ccc(CNC(C)C(C)C)cc3)s2)cc1C(=O)N1CCN(C(C)=O)CC1` (centres undefined) as the molecule, how does the AC50 read?
The AC50 was 8.33 µM (active).

For `COc1cc(F)c(C(C)C)cc1-c1ccc(C(F)(F)F)cc1CN1C(=O)O[C@H](c2cc(C(F)(F)F)cc(C(F)(F)F)c2)[C@@H]1C`, which outcome is on record?
Its outcome is “inactive”.

Which AC50 does the source give for `CCOc1cc2ncc(C#N)c(Nc3ccc(OCc4ccccn4)c(Cl)c3)c2cc1NC(=O)/C=C/CN(C)C` here?
The AC50 was 5.9 µM (active).

For `CC[C@@]1([C@@H]2O[C@@H]([C@H]3O[C@@](O)(CO)[C@H](C)C[C@@H]3C)C[C@@H]2C)CC[C@H]([C@]2(C)CC[C@]3(C[C@H](O)[C@@H](C)[C@@H]([C@@H](C)[C@@H](OC)[C@H](C)C(=O)O)O3)O2)O1`, which AC50 is on record?
Its AC50 is 0.456 µM (active).

For `CC(C)C[C@@H](N)[C@H](O)C(=O)N[C@H](C(=O)N[C@H](C(=O)N[C@@H](CC(=O)O)C(=O)O)C(C)C)C(C)C`, which outcome is on record?
Its outcome is “inactive”.

For `COc1c(OCCCN2CCOCC2)ccc2c3n(c(=NC(=O)c4cnc(N)nc4)nc12)CCN3`, which AC50 is on record?
The AC50 was 0.27 µM (active).

Which AC50 does the source give for `CC(=O)O/N=C1/C(c2c(O)[nH]c3cc(Br)ccc23)=Nc2ccccc21` here?
The AC50 was 20.9 µM (active).

For `CC1=C[C@@H]2[C@H]([C@@H](O)C[C@@]3(C)[C@H]2C[C@@H](C)[C@]3(O)C(=O)CO)[C@@]2(C)Cc3cnn(-c4ccccc4)c3C=C12`, which AC50 is on record?
Its AC50 is 9.34 µM (active).

Which AC50 does the source give for `COc1cc2nccc(Oc3ccc(NC(=O)Nc4cc(C)on4)c(Cl)c3)c2cc1OC` here?
The AC50 was 9.34 µM (active).

Which AC50 does the source give for `Cc1cc(Nc2cc(CN3CCOCC3)c3nc(C)c(Cc4ccc(Cl)cc4F)n3n2)n[nH]1` here?
The AC50 was 10.5 µM (active).

For `CCN(CC)CCCCNc1ncc2c(n1)N(C)C(=O)N(c1c(Cl)c(OC)cc(OC)c1Cl)C2`, which AC50 is on record?
The AC50 was 0.263 µM (active).

For `CC(N[C@H]1CCCC[C@@H]1NC(=O)c1ccc(Cl)cc1)c1cccc2ccccc12` (some centres undefined), which AC50 is on record?
The AC50 was 7.42 µM (active).

For `N#Cc1c(NC(=O)c2cccc3ccccc23)sc2c1CCCC2`, which AC50 is on record?
The AC50 was 1.32 µM (active).

For `COc1ccccc1[C@H](c1cccc2ccccc12)[C@@](C)(C#N)C(=O)N1CCC(c2cccc(C(F)(F)F)c2)CC1`, which outcome is on record?
The outcome was “inactive”.

With `COc1ccc(-c2ccc3c(N4CCOC[C@@H]4C)nc(N4CCOC[C@@H]4C)nc3n2)cc1CO` as the molecule, how does the AC50 read?
Its AC50 is 0.661 µM (active).

For `COc1cccc2cc(-c3nc(C4CCC(C(=O)O)CC4)n4ncnc(N)c34)[nH]c12` (centres undefined), which AC50 is on record?
The AC50 was 3.72 µM (active).

For `CC(C)CNc1ccnc(NCc2csc(-c3ccccc3)n2)n1`, which AC50 is on record?
The AC50 was 14.8 µM (active).

Which outcome does the source give for `NCc1c[nH]c(=S)n1[C@H]1CCc2c(F)cc(F)cc2C1` here?
The outcome was “inactive”.

With `COC(=O)c1ccc2c(C(=Nc3ccc(N(C)C(=O)CN4CCN(C)CC4)cc3)c3ccccc3)c(O)[nH]c2c1` as the molecule, how does the AC50 read?
The AC50 was 2.09 µM (active).

Which AC50 does the source give for `Cc1ccc(F)c(NC(=O)Nc2ccc(-c3cccc4[nH]nc(N)c34)cc2)c1` here?
The AC50 was 7.42 µM (active).
